Test results from article PMC7819943, “Rice protein-binding microarrays: a tool to detect cis-acting elements near promoter regions in rice”.
In all, about 39,000 sequences were measured (“fluorescence intensity (a.u.)”: median about 4,300, highest 2% from about 39,000 on). This excerpt belongs to a sample that is enriched for the highest values.

These sequences were tested against T1, OsSMF1 (Oryza sativa, UniProt Q6ZLB0 1-436) (assay: protein-binding microarray (RPBM); PBS, 2% BSA, 51.3 ng/ul salmon testes DNA, 50 uM zinc acetate, 200 nM TF, 25 C, 1 h; high values mean tight binding). Conditions: protein: recombinant; tags: N-terminal polyhistidine and DsRed monomer fusion (pET32a); chain copies: 2; label: CyDye5-dUTP incorporated in the synthesized complementary strand; 3' TTTTT single-stranded linker to array surface; dsDNA, one strand shown.
T1 sequence: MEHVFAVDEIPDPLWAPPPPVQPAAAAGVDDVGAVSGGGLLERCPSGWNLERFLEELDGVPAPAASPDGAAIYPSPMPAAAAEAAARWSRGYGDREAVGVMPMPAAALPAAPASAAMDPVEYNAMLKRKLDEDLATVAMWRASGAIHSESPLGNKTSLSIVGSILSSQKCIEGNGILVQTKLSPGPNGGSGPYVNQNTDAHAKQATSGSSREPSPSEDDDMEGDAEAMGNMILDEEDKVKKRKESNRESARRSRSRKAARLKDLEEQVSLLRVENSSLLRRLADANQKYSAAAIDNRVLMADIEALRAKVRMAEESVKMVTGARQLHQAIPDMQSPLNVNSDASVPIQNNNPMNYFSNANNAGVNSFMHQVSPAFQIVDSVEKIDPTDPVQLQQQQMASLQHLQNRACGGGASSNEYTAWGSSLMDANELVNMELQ
Procedure, shortened: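 Per-feature fluorescence intensity (arbitrary units), read on an Axon 4000B scanner, is the binding signal. Transcription factors carrying an N-terminal polyhistidine tag and DsRed fusion were expressed in E. coli BL21-CodonPlus and purified on Ni–NTA. A custom Agilent array, made double-stranded by primer extension with Cy5-dUTP and blocked with 2% BSA, was incubated with 200 nM protein in PBS, 2% BSA, salmon testes DNA and 50 µM zinc acetate at 25 °C for 1 h and then washed.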

First: GGAGGGTGGGGTAGGAGAGGATGCGGCGGGCGCCATGGCTCGGAGTCACCTAGTGCAG
Second: GCCACTTGCCCAGGTCACGCACACATTATTGAGCGAGCGACGGAGTCACCTAGTGCAG
The binding signal of the first is lower: 3450 fluorescence intensity (a.u.) for the first, 4590 fluorescence intensity (a.u.) for the second.

Going from “AGTCGCACGCCAAGTGTTTGTTGTTTTGCCAAGCAAGATGCGGAGTCACCTAGTGCAG” to “TCGAGCCCCTCTCCCTCCGCGAGCCGTGTGCAGCGGGCGACGGAGTCACCTAGTGCAG”, the binding signal falls from 3520 fluorescence intensity (a.u.) to 3430 fluorescence intensity (a.u.).

Going from “ACGGATTCCTGTTAATAGAGTGTTTCCGTAATATGTGGCACGGAGTCACCTAGTGCAG” to “GTTTGGGGTTTCTTTCCTGCCTCGTGAGCTGACGCCGGTGCGGAGTCACCTAGTGCAG”, the binding signal rises from 3820 fluorescence intensity (a.u.) to 4080 fluorescence intensity (a.u.).

First: GTTAGTGCCACGTGGCGCCTTCCCATTCGACCGCCGCCCGCGGAGTCACCTAGTGCAG
Second: CGCCTTCGTCCCATCTCGACCGTCCACGTGTGGCCCATCCCGGAGTCACCTAGTGCAG
The binding signal of the first is higher: 42100 fluorescence intensity (a.u.) for the first, 8200 fluorescence intensity (a.u.) for the second.

First: AAAGCGTTCCGCGGCGCCGCCGTGGCGTCCGGCGTCCGGCCGGAGTCACCTAGTGCAG
Second: GCCGCGCCGCGCCGTGGCGTGGCGTGGCGTGGCGCGGCCACGGAGTCACCTAGTGCAG
The binding signal of the first is lower: 3900 fluorescence intensity (a.u.) for the first, 6530 fluorescence intensity (a.u.) for the second.

Going from “GGCAGCCATTCCCACCGCGCCACACGCGCCACACGCCCCGCGGAGTCACCTAGTGCAG” to “CCGGCGGCAGTGGCCCGGCGGCGCCGCCACCTTCCGTGCCCGGAGTCACCTAGTGCAG”, the binding signal rises from 3240 fluorescence intensity (a.u.) to 43700 fluorescence intensity (a.u.).

Compared with “CTCGAGCCCGCGGATGGCGCCCCATGGCGTGGCGGCGGAGCGGAGTCACCTAGTGCAG”, “TGTAAGCATCAGCATGTCAAGGTTAACACCTCACTATCTCCGGAGTCACCTAGTGCAG” is higher in binding signal: 3820 fluorescence intensity (a.u.) for the first, 4630 fluorescence intensity (a.u.) for the second.

Compared with “ACAGGGGCAGGGGTCATGTGGTGGAGGTAATCAATTAATCCGGAGTCACCTAGTGCAG”, “TAGATGTTACTCCCTCCGTCCCTTCGTCCTAAAATGTAGCCGGAGTCACCTAGTGCAG” is higher in binding signal: 3660 fluorescence intensity (a.u.) for the first, 35900 fluorescence intensity (a.u.) for the second.

Compared with “GCAGATCTTGACTATCTCCACGGGATATATACACGGCGGCCGGAGTCACCTAGTGCAG”, “CGCTCATGAAGCTCCTTCCCTACGCGCGCTCGCCGAATCGCGGAGTCACCTAGTGCAG” is higher in binding signal: 22300 fluorescence intensity (a.u.) for the first, 44000 fluorescence intensity (a.u.) for the second.

Compared with “GCTCCTCGCGCTGCTCATCATCCTCCCCTCCACGCCGCCGCGGAGTCACCTAGTGCAG”, “CTCCCTTCCCTTCCCTTCCTCTCGCCGAACCAACGCGGAACGGAGTCACCTAGTGCAG” is lower in binding signal: 4730 fluorescence intensity (a.u.) for the first, 3360 fluorescence intensity (a.u.) for the second.

First: CCCAAGGAGGATGAGGTGGAGGTGGGAGTGCGCATTGAGGCGGAGTCACCTAGTGCAG
Second: CCTTAGACCTTCTGGATTACATCGTAAGCTGGCTTCTCCTCGGAGTCACCTAGTGCAG
The binding signal of the first is higher: 4880 fluorescence intensity (a.u.) for the first, 3490 fluorescence intensity (a.u.) for the second.

Going from “CCACACAGCGATAATCGAGCGGATTGGACCAAAGTACGAGCGGAGTCACCTAGTGCAG” to “CAAAGCGGCCCAACAATGAACACGTCACTTGTATTCACTACGGAGTCACCTAGTGCAG”, the binding signal falls from 38200 fluorescence intensity (a.u.) to 7510 fluorescence intensity (a.u.).

Going from “ACAAACTTTGTATACGTGTATAAAATATTGATATATGTACCGGAGTCACCTAGTGCAG” to “ATGTGACTGAAAAGTTGTGTGTGTATGACAGGTTGATGTGCGGAGTCACCTAGTGCAG”, the binding signal falls from 4410 fluorescence intensity (a.u.) to 3800 fluorescence intensity (a.u.).

Going from “GTTTGAGATGTGTAATAAAGGATCGATCTTGTTGACGATCCGGAGTCACCTAGTGCAG” to “TGACAGGTTGATGTGATGGAAAAGGACTGAAGGTTGGATCCGGAGTCACCTAGTGCAG”, the binding signal rises from 3530 fluorescence intensity (a.u.) to 42400 fluorescence intensity (a.u.).

Going from “CCAGGATAAAATAAAGGTTGTATGTTACAAATGTTTGATCCGGAGTCACCTAGTGCAG” to “TTGATTGAAATTGGAGATGATGTGACTGAAAAGTTGTGTGCGGAGTCACCTAGTGCAG”, the binding signal falls from 42200 fluorescence intensity (a.u.) to 4220 fluorescence intensity (a.u.).

First: GAAGTGTCCATATTGAGTCATTTGTCCATTTGCCCAGGCACGGAGTCACCTAGTGCAG
Second: TCCTCTTGCCTCCTCCGCTGAGGCAGCCAGTGCGTGCGCCCGGAGTCACCTAGTGCAG
The binding signal of the first is higher: 4960 fluorescence intensity (a.u.) for the first, 3360 fluorescence intensity (a.u.) for the second.

Compared with “AGATGATCTAGGCGTGCGTGCATGCATGCGTGGCCCGCCACGGAGTCACCTAGTGCAG”, “CTCCTCCTCCTCCAGACCTCCACGCGAGCGTGCCCCGGGGCGGAGTCACCTAGTGCAG” is higher in binding signal: 4340 fluorescence intensity (a.u.) for the first, 4470 fluorescence intensity (a.u.) for the second.

Compared with “AAAACACAGGAATGGTCGTTTGATTGGAGCGCAGGAGAAACGGAGTCACCTAGTGCAG”, “AAGGAAGTCGTTTTGGACAGCGACACAGTCTCTAAAACACCGGAGTCACCTAGTGCAG” is lower in binding signal: 64900 fluorescence intensity (a.u.) for the first, 58900 fluorescence intensity (a.u.) for the second.

First: TTGCAAACACAGGAATTACCGTTTGATTGAACCACAGGAACGGAGTCACCTAGTGCAG
Second: GCCTCGTTTGATTGGTCACATGCATGGAAAGAGACTCACACGGAGTCACCTAGTGCAG
The binding signal of the first is lower: 12300 fluorescence intensity (a.u.) for the first, 16700 fluorescence intensity (a.u.) for the second.

First: CAACTTTGGAAGAACTAAACACAGCATATGACAGTGCAGTCGGAGTCACCTAGTGCAG
Second: CCGTACTCATAAAGGAAGTCGTTTTGGACAGCATCACGGTCGGAGTCACCTAGTGCAG
The binding signal of the first is lower: 4130 fluorescence intensity (a.u.) for the first, 4170 fluorescence intensity (a.u.) for the second.

Compared with “TAACATAGTTGATATTGTTTAATGTCATGACAAAGAATGACGGAGTCACCTAGTGCAG”, “CTCCTACATGCACTCCCCTCTACAAAACCACAACCAGCATCGGAGTCACCTAGTGCAG” is higher in binding signal: 3580 fluorescence intensity (a.u.) for the first, 3600 fluorescence intensity (a.u.) for the second.
